Records with an inconclusive call do not appear. Entries that show only a call come without a potency. Active and inactive are the calls of the source. Calls follow the shape of the dose curve; as a rule, active = well fitted activation curve with a large enough effect in the repeat runs; inconclusive = weak or mixed curves; inactive = flat fitted curve, though single readings scatter.
Potency is read from the fitted curve at half-maximal effect.

For the experiment, the target named is Nuclear receptor subfamily 1 group I member 2 (Homo sapiens) (UniProt O75469). Description: Human pregnane X receptor (PXR) activation by small molecules, qHTS assay (AID 1346985). Also: nearly all actives have a fitted effect of over 40% in size. As to conditions: DPX-2 HepG2 CYP3A4-luciferase, 24 h; series mostly up to 38.3 µM. The source says: National Center for Advancing Translational Sciences [NCATS]
NIH Chemical Genomics Center [NCGC]
U.S. Environmental Protection Agency [EPA]
National Institutes of Environmental Health Sciences [NIEHS]
National Toxicology Program [NTP]
The Pregnane X receptor (PXR), a ligand activated nuclear receptor plays a critical role in the regulation of genes involved in drug metabolism and transporters. Activation of PXR may be involved in the unwanted adverse drug-drug interactions. […] Therefore, identification of compounds with the potential for PXR activation can be of importance in improving the efficacy of drugs with less toxicity and avoiding drug-drug interactions.
DPX-2 (Puracyp, Inc.) cell lines, used for screening against human PXR activation has HepG2 cells co-transfected with a PXR response element and a luciferase construct containing CYP3A4 promoter. Increase in luciferase activity can be used to identify the compounds that activate the PXR pathway.
DPX-2 cells were dispensed at 2,000 cells per well in 5uL of assay medium into white, solid-bottom 1536-well plates using a Multidrop Combi dispenser (Thermo Scientific). The assay plates were incubated at 37C for 5hr before transferring 23nL of test compounds dissolved in DMSO and positive control via Pintool station (Wako). The assay plates were incubated at 37C for 24hr. Then 5ul One-Glo assay reagent (Promega) was added to each plate by a Flying Reagent Dispenser (FRD, Aurora Discovery) and following 30 min incubation at room temperature, luciferase activity was quantified on a ViewLux plate reader (Perkin Elmer).
With `C[N+](C)(C)CC[N+]1(C)Cc2c(Cl)c(Cl)c(Cl)c(Cl)c2C1`, the Potency result was “inactive”.
As for `O=C(O)c1ccccc1-c1ccc(C(F)(F)F)cc1`, the Potency entry was “inactive”.
With `NCC[C@H](O)C(=O)N[C@@H]1C[C@H](N)[C@@H](O[C@H]2O[C@H](CN)[C@@H](O)[C@H](O)[C@H]2O)[C@H](O)[C@H]1O[C@H]1O[C@H](CO)[C@@H](O)[C@H](N)[C@H]1O` the entry was “inactive”.
With `CCN(CC)S(=O)(=O)c1ccc(C(=O)O)cc1` the entry was “inactive”; with `CC(C)[N+](C)(C)CC(O)COc1cccc2ccccc12` (stereo not given), “inactive”.
With `OCCN1C[C@H](O)[C@@H](O)[C@H](O)[C@H]1CO` the entry was “inactive”; with `Cn1ccc2cc3c(cc21)CCN3C(=O)Nc1cccnc1`, 12.6 µM (active).
Turning to `[O-][N+](=Nc1ccccc1)c1ccccc1`, the Potency result is “inactive”.
Take `CC1CCN(CCCC(=O)c2ccc(F)cc2)CC1`: the Potency entry was “inactive”.
Turning to `Nc1nc2c(ncn2CCC(CO)CO)c(=O)[nH]1`, the Potency result is “inactive”.
Turning to `NC(=O)CCCCC1CCSS1` (stereo not given), the Potency result was “inactive”.
With `C[C@H]1O[C@@H](n2cc(F)c(=O)[nH]c2=O)[C@H](O)[C@@H]1O` the entry was “inactive”.
Take `CCN(CC)C(=O)c1ccc(O)c(OC)c1`: the Potency entry is “inactive”.
Take `CC(C)c1ccc2oc3nc(N)c(C(=O)O)cc3c(=O)c2c1`: the Potency result was “inactive”.
With `Nc1[nH]c(=O)ncc1F` the entry was “inactive”; with `Cc1cc(C)c(NC(=O)CN(CC(=O)O)CC(=O)O)c(C)c1Br`, “inactive”.
With `CCC(C(=O)NC(N)=O)c1ccccc1` (stereo not given) the entry was “inactive”.
With `OC/C=C/c1ccccc1` the entry was “inactive”.
With `NC(=O)c1ncn([C@@H]2O[C@H](CO)[C@@H](O)[C@H]2O)c1O`, the Potency entry was “inactive”.
With `NCCNC(=O)c1ccc(Cl)cn1` the entry was “inactive”; with `NC(N)=NS(=O)(=O)c1ccc(N)cc1`, “inactive”; with `Cc1ncc(CSSCc2cnc(C)c(O)c2CO)c(CO)c1O`, “inactive”.
With `CCn1cc(C(=O)O)c(=O)c2cc(F)c(N3CCN(C)CC3)cc21` the entry was “inactive”; with `CCCCCCCCCCCCCCCCCCOCC(O)CO` (stereo not given), “inactive”.
With `COc1cc(C(=O)N2CCOCC2)cc(OC)c1OC` the entry was “inactive”; with `C=CCn1c(=O)n([C@@H]2O[C@H](CO)[C@@H](O)[C@H]2O)c2nc(N)[nH]c(=O)c21`, “inactive”.
`C[C@H](O)C(=O)Nc1c(I)c(C(=O)NC(CO)CO)c(I)c(C(=O)NC(CO)CO)c1I`: the Potency result was “inactive”.
With `CC(C)[C@H](N)C(=O)OCCOCn1cnc2c(=O)[nH]c(N)nc21` the entry was “inactive”; with `CN(C)CCn1nnnc1SCC1=C(C(=O)O)N2C(=O)[C@@H](NC(=O)Cc3csc(N)n3)[C@H]2SC1`, “inactive”; with `Nc1nc(F)nc2c1ncn2[C@@H]1O[C@H](CO)[C@@H](O)[C@@H]1O`, “inactive”.
As for `O=C(O)CCNC(=O)c1ccc(N=Nc2ccc(O)c(C(=O)O)c2)cc1`, the Potency entry was “inactive”.
With `COc1cc(O)cc(O)c1` the entry was “inactive”; with `Nc1cc(C(Cl)=C(Cl)Cl)c(S(N)(=O)=O)cc1S(N)(=O)=O`, “inactive”.
For `NC(=O)c1ncn([C@@H]2O[C@H](CO)[C@@H](O)[C@H]2O)c1N`, the Potency result is “inactive”.
With `CC(C)CCCC(C)CCCC(C)CCCCC(C)CCCC(C)CCCC(C)C` (stereo not given) the entry was “inactive”; with `CCCC(=O)O[C@]1(C(=O)CCl)[C@@H](C)C[C@H]2[C@@H]3CCC4=CC(=O)C=C[C@]4(C)[C@@]3(F)C(=O)C[C@@]21C`, 11.2 µM (active); with `NS(=O)(=O)c1cc2c(cc1C(F)(F)F)NC(Cc1ccccc1)NS2(=O)=O` (stereo not given), “inactive”.
With `OCc1ccccn1` the entry was “inactive”; with `c1cc(CN2CCCCC2)cc(OCCCNc2nc3ccccc3s2)c1`, 22.4 µM (active); with `NS(=O)(=O)c1cc2c(cc1Cl)NC(CSCc1ccccc1)=NS2(=O)=O`, “inactive”.

Source of the values: PubChem BioAssay (Tox21).
